Many of the other results were omitted from the sample, so hits are more common in it than they were.
nsP2pro primary: inhibitors of chikungunya virus nsP2 protease; 1.1% of 31,000 active; Q8JUX6; AID 1964107; Potency, µM (series often up to 24.9 µM), hits mostly inhibitors; FRET peptide cleavage, nsP2pro, fluorescence 1 h; further: nearly all actives have a fitted effect of over 60% in size
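Purified recombinant nsP2pro (150 nM final) in 10 mM Tris-HCl pH 8.0 with 0.01% Tween 20 was preincubated 15 min at room temperature with compound (7 concentrations, up to 25 uM). FRET peptide 2 substrate (2.5 uM final) was then added; fluorescence was read after 1 h.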
nsP2 cell sec: cell-based CHIKV nsP2 protease inhibition, secondary | shares compounds with nsP2pro primary | cell-based CHIKV nsP2 protease reporter assay | Potency, µM (titrated, usually from 51.1 µM), actives largely listed as inhibitors | 10% of 450 active | AID 1964100; further: nearly all actives have a fitted effect of over 70% in size
Target sequence (Q8JUX6 220-798 limits assumed): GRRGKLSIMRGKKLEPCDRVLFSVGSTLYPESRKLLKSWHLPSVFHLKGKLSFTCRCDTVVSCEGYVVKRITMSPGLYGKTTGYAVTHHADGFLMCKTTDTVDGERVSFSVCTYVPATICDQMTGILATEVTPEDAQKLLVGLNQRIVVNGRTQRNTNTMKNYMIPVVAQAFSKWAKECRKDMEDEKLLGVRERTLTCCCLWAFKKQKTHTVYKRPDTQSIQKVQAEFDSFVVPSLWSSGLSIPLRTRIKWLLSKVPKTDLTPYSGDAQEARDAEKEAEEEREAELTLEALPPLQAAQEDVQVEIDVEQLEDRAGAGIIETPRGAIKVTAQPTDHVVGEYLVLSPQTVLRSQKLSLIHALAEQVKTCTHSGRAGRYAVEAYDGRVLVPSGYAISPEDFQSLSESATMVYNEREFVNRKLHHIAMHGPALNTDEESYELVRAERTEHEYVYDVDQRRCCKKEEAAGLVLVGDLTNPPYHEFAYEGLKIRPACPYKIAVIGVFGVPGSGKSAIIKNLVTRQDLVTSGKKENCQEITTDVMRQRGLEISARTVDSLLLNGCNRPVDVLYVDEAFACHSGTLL
NSP2 full ctr: inhibits full-length CHIKV NSP2 enzyme | 39% of 410 active | shares compounds with nsP2pro primary | Potency, µM (doses to about 50.7 µM), most hits filed as inhibitors | Full-length CHIKV NSP2 protease enzymatic counterscreen | AID 1964101; further: nearly all actives have a fitted effect of over 65% in size
Furin counter: selectivity counter-screen for CHIKV nsP2 protease inhibitors: human furin | shares compounds with nsP2pro primary | Recombinant human furin enzymatic counterscreen, fluorogenic substrate | Potency, µM (series often up to 50.6 µM), most hits filed as inhibitors | 6% of 410 active | AID 1964102
NS23 peptide cs: nsP2pro inhibition on native NS2/3 peptide substrate | shares compounds with nsP2pro primary | Purified CHIKV nsP2 protease, endogenous NS2/3 peptide cleavage | Potency, µM (titrated, usually from 51 µM), hits mostly inhibitors | 34% of 410 active | AID 1964103; further: nearly all actives have a fitted effect of over 55% in size
Papain counter: selectivity counter-screen for CHIKV nsP2 protease inhibitors: papain | shares compounds with nsP2pro primary | purified papain protease activity, enzymatic inhibition | Potency, µM (top dose mostly 51 µM), usual class: inhibitors | 5% of 410 active
nsP2pro confirm: confirmation of CHIKV nsP2 protease inhibitors; AID 1964105; shares compounds with nsP2pro primary; CHIKV nsP2 protease enzymatic activity, qHTS; 43% of 410 active; Potency, µM (doses to about 25.5 µM), most hits filed as inhibitors; further: nearly all actives have a fitted effect of over 75% in size
HCV NS3 counter: selectivity counter-screen for CHIKV nsP2 protease inhibitors: HCV NS3/4A; HCV NS3/4A protease biochemical counterscreen; AID 1964106; shares compounds with nsP2pro primary; 20% of 410 active; Potency, µM (highest dose often 50.9 µM), hits mostly inhibitors; further: nearly all actives have a fitted effect of over 55% in size
Large screens that a line does not name were inactive (follow-up assays come after a bar, where shown); ! = not active in a repeat. The call rests on the fitted dose curve.

CCOC(=O)NNc1nncc2ccccc12	none
CN(C)C(=O)N1CCN(c2ccc(Cl)nn2)C(=O)C1	none
COC(=O)c1ccc(O)c2ncc(N3CC[C@H](N)C3)cc12	none
CCCCCOc1ccc(-c2ccc(-c3ccc(C(=O)NC4CC(O)C(O)NC(=O)C5C(O)C(C)CN5C(=O)C(C(C)O)NC(=O)C(C(O)C(O)c5ccc(O)cc5)NC(=O)C5CC(O)CN5C(=O)C(C(C)O)NC4=O)cc3)cc2)cc1 (centres undefined)	none
C=C1CC[C@@H](O)[C@]2(C)CC[C@H]3C(=C)C(=O)O[C@@H]3[C@@H]12	none
C=C1C(=O)O[C@@H]2[C@H]3O[C@]3(C)CC/C=C(\C)CC[C@@H]12	none
O=[N+]([O-])c1ccc(-c2nc(Nc3ccc(F)c(F)c3)c3ccccc3n2)cc1	none
CCc1ccc(-n2c(CCC(=O)O)ccc2-c2cccs2)cc1	none
Cc1cccc2c3c(ccc12)C1=C(C(=O)C3=O)[C@@H](C)CO1	nsP2pro primary inconclusive | nsP2 cell sec inactive | NSP2 full ctr 10µM | Furin counter inactive | NS23 peptide cs inconclusive | Papain counter inconclusive | nsP2pro confirm 10µM | HCV NS3 counter inactive
O=C1Nc2ccccc2CN(C/C=C/c2ccccc2)C12CCNC2 (centres undefined)	none
Cc1cc(-c2ccccc2)nc2c(C(=O)Nc3ccc4c(c3)CCC4)cnn12	none
CCc1ccc(NCc2cc3cc4c(cc3n(CC(=O)Nc3ccc(Cl)cc3)c2=O)OCO4)cc1	nsP2pro primary inconclusive | nsP2 cell sec inactive
CS(=O)(=O)c1ncc(N(Cc2ccccc2)Cc2ccco2)c(C(=O)Nc2cccc(C(F)(F)F)c2)n1	none
COc1ccc(OC)c(N2C(=O)C(Cl)=C(N3CCCCC3)C2=O)c1	nsP2pro primary inconclusive | nsP2 cell sec inactive | NSP2 full ctr 16µM | Furin counter inactive | NS23 peptide cs inconclusive | Papain counter inactive | nsP2pro confirm 7.1µM | HCV NS3 counter inactive
CCOC(=O)c1ccc(NC(=O)CN2CCCCC2)cc1	none
O=C1CCCC2=C1C(c1cccnc1Cl)N=C(Nc1nc3ccccc3o1)N2 (centres undefined)	none
CC1=C2C[C@@]3(C)C(CCC[C@@H]3C)C(O)C2OC1=O (some centres undefined)	nsP2pro primary 9.9µM | nsP2 cell sec inactive | NSP2 full ctr 13µM | Furin counter inactive | NS23 peptide cs inconclusive | Papain counter inconclusive | nsP2pro confirm 7.1µM | HCV NS3 counter inactive
Cn1cc(-c2cnc(Nc3ccc(F)cc3)c3c2CCO3)cn1	none
CC1CCN(C(c2ccc(F)cc2)c2ccc(C(C)C(=O)O)cc2-c2ccc(C(F)(F)F)cc2)CC1 (centres undefined)	none
C=C1C(=O)O[C@@H]2C(OC(=O)/C(C)=C\C)/C(C)=C\C(=O)/C=C(\C)C[C@H](O)[C@@H]12 (some centres undefined)	nsP2pro primary inconclusive | nsP2 cell sec inconclusive | NSP2 full ctr inactive | Furin counter inactive | NS23 peptide cs inconclusive | Papain counter inactive | nsP2pro confirm inactive | HCV NS3 counter inconclusive
Cc1ccc(CN(Cc2ccco2)C(=O)c2ccc(Cl)cc2Cl)cc1	none
Cc1cc(C)cc(-c2ccc(CN3CCCC(N[S+](=O)([O-])c4cccs4)C3)cc2)c1 (centres undefined)	none
O=C1CCCC2=C1C(c1[nH]ncc1Cl)N=C(Nc1nc3c(Br)cccc3o1)N2 (centres undefined)	none
OC[C@H]1O[C@@H](n2cnc3c2NC=NC[C@H]3O)CC1O (some centres undefined)	none
Cc1ccc(-c2cc(C(=O)Nc3ccc(-c4noc(=O)[nH]4)cc3)c3ccccc3n2)cc1C	none
CN1Cc2c(Cl)cc(Cl)cc2[C@H](c2cccc(S(=O)(=O)NCCOCCOCCNC(=O)NCCCCNC(=O)NCCOCCOCCNS(=O)(=O)c3cccc([C@@H]4CN(C)Cc5c(Cl)cc(Cl)cc54)c3)c2)C1	none
Cc1cc(Nc2ccccc2C(=O)O)ccc1Cl	nsP2pro primary 3.5µM | nsP2 cell sec inactive | NSP2 full ctr 13µM | Furin counter inactive | NS23 peptide cs inconclusive | Papain counter inconclusive | nsP2pro confirm 2µM | HCV NS3 counter inactive
C=C(C)C1CC[C@]2(C(=O)O)CC[C@]3(C(=O)O)[C@H](CCC4[C@@]5(C)CC[C@H](O)C(C)(C)C5CC[C@]43C)C12 (some centres undefined)	none
O=C(Nc1ccc(Cl)cc1)c1ccccc1NCc1ccncc1	none
CC(=O)O[C@@H]1[C@@H](CO)O[C@@](CO)(O[C@H]2O[C@H](COC(=O)/C=C/c3ccccc3)[C@@H](O)[C@H](O)[C@H]2O)[C@H]1O	none
COc1ccc(Br)c(C(=O)Nc2cc3c(cc2N2CCCC2)n(C)c(=O)c(=O)n3C)c1	none
O=[N+]([O-])c1ccc(S(=O)(=O)N2CCN(c3ccnc4cc(Cl)ccc34)CC2)c([N+](=O)[O-])c1	nsP2pro primary inconclusive | nsP2 cell sec 5.6µM | NSP2 full ctr inconclusive | Furin counter inactive | NS23 peptide cs 4.1µM | Papain counter inactive | nsP2pro confirm inconclusive | HCV NS3 counter inactive
NCCCC(=O)N1CCC2(CC1)CN(C(=O)c1ccc(Cl)cc1)CCO2	none
CN(C)C[C@@H]1CN(Cc2cccnc2)C[C@H]1NC(=O)CCn1cccn1	none
COc1ccc(C)c2sc(N(Cc3cccnc3)C(=O)COc3ccccc3)nc12	none
Cc1cc(NS(=O)(=O)c2ccc(NC(=O)CCc3ccc(Cl)c(Cl)c3)cc2)no1	none
CC1=C(c2ccc(C)c(C)c2)S(=O)(=O)N=C1N1CCC(C(=O)NCc2ccc(Cl)cc2)CC1	none
CC(=O)O[C@@]1(C)C[C@@H](O)[C@]2(O)C=CO[C@@H](O[C@@H]3O[C@H](CO)[C@@H](O)[C@H](O)[C@H]3O)[C@@H]21	none
CCN(Cc1cccc2nonc12)CC1CCCN(CCc2cccc(OC)c2)C1 (centres undefined)	none
CC(=O)NCCCC(=O)N1CCC2(CC1)CN(S(C)(=O)=O)Cc1ccccc1O2	none
